# The full list was thinned out, with hits kept by preference.
# p53 reactivation – restores transcriptional activity of mutant p53; H1299 p53-A138V BP100-luciferase reporter, luminescence, 24 h; Potency, µM (top dose mostly 92.2 µM), for inactives: top-dose activity change, positive = activation, actives largely listed as activators; 0.063% of 320,000 active; AID 504706; active = well fitted activation curve with a large enough effect; inconclusive = small, poorly fitted or top-dose-only effect; inactive = no such curve, though single readings can be large or run the other way; note: potency is the fitted concentration of half-maximal effect; % of control where 0% means no effect; nearly all actives have a fitted effect of over 45% in size
#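 p53-null H1299 cells stably carrying temperature-sensitive p53-A138V and a BP100-luciferase reporter were pinned with compounds (4-point, 1:5 series) and held 24 hrs at 37 deg C. Luminescence was read 10 min after detection reagent.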
# Menin-MLL TR inh – inhibitors of human menin-MLL interaction, mutant MLL peptide; 0.23% of 270,000 active; Menin + Texas Red MLL mutant peptide, fluorescence polarization; Potency, µM (series often up to 61.6 µM), for the others: at the highest dose FP activity change, negative = inhibition, most hits filed as inhibitors; O00255; AID 1768; active = well fitted inhibition curve with a large enough effect in the polarisation, with a control signal flat, not every such curve was filed as active; inconclusive = small, poorly fitted or top-dose-only effect, or effect the other way, or a change in a side signal; inactive = no such curve, though single readings can be large or run the other way; the % refers to the polarisation; note: potency is the fitted concentration of half-maximal effect; % of control where 0% means no effect
# Menin-MLL FL inh – menin-MLL binding inhibition, fluorescein peptide | FP activity change, % at 61.4 µM | Fluorescence polarization, fluorescein-MLL peptide displacement from menin | 290,000 tested, under 10 active; active = well fitted curve in the direction sought with a large enough effect in the polarisation, not every such curve was filed as active; inconclusive = small, poorly fitted or top-dose-only effect, or effect the other way, or a change in a side signal; inactive = no such curve, though single readings can be large or run the other way; the % refers to the polarisation; note: % of control where 0% means no effect
# ClpP mod – qHTS Assay for Activators of ClpP; ATP-dependent Clp protease proteolytic subunit (Bacillus subtilis (strain 168)), P80244; purified B. subtilis ClpP, FRET peptide cleavage, 20 min; Potency, µM (titrated, usually from 57.5 µM), for the others: at the top dose activity change, negative = active; 1.9% of 340,000 active; AID 651965, 2013; active = well fitted falling curve with a large enough effect; inconclusive = small, poorly fitted or top-dose-only effect; inactive = no such curve, though single readings can be large or run the other way; note: potency is the fitted concentration of half-maximal effect; the source files actives as falling curves though it sought activators and does not explain the sign; nearly all actives have a fitted effect of over 65% in size
#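 Purified B. subtilis ClpP, 10 microg/mL final in Tris/HCl pH8 with KCl, BSA, glycerol and Tween-20, cleaved an Abz/nitrotyrosine-quenched decapeptide. Fluorescence (ex 320, em 430) was read at 0 and 20 min at room temperature. Delta was normalized to 5.8 microM ADEP and DMSO/no-enzyme controls.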
# CXXC DNA block – MLL CXXC-DNA interaction inhibition | 0.037% of 290,000 active | AID 2662 | MLL-CXXC / FITC-HOXA9 DNA fluorescence polarization | Q03164 | Potency, µM (doses to about 115 µM), without a hit: top-dose activity change, negative = inhibition, hits mostly inhibitors; active = well fitted inhibition curve with a large enough effect in the polarisation, with a control signal flat, not every such curve was filed as active; inconclusive = small, poorly fitted or top-dose-only effect, or effect the other way, or a change in a side signal; inactive = no such curve, though single readings can be large or run the other way; the % refers to the polarisation; note: potency is the fitted concentration of half-maximal effect
#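 Steps: dispense CXXC domain solution (7 uM) → pin compounds or unlabeled HOX-A9 DNA control → 5 min ambient → add FLSN-HOX-A9 solution (50 nM) → spin → 30 min ambient → fluorescence polarization. Tris pH 7.5/NaCl/DTT/BSA buffer.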
# * = called active by the depositor; ? = inconclusive; / = no result given; [ ] = another dose, or the depositor's remark.
SMILES,p53 reactivation,Menin-MLL TR inh,Menin-MLL FL inh,ClpP mod,CXXC DNA block
CCCCNC(=O)CC(C(=O)N1CCc2ccccc21)n1ccnc1 (stereo not given),3.1%,6.3%,0.3,-2.7%,-9.3%
Oc1ccc(Cl)cc1C=Nc1ccccc1Br,3.7%,7.5%,2.8,?,-1.8%
CN(C)c1ccc(/C=C2\C(=O)/C(=C\c3ccc(N(C)C)cc3)c3ccccc32)cc1,/,/,/,-0.5%,/
COc1cc(/C=N/Nc2nncn2N)ccc1OCc1c(C)no[n+]1[O-],-12.8%,/,0.6,-0.3%,0.5%
N#Cc1cc(N2CCOCC2)nc2ccccc12,-3.8%,/,13.0,-5.8%,-8.4%
COc1ccc2c(C)cc(N3CCOCC3)nc2c1,21.4%,1.1%,-0.8,?,5.8%
Fc1cccc(Oc2nc3ccccc3n3cccc23)c1,-3.4%,-15.4%,-0.3,22.4µM*,-7.2%
COc1ccc(/C=N/c2c(-c3ccco3)nc3ccccn23)cc1OC,6.5%,?,-7.8,28.2µM*,-14.6%
COc1ccc(-c2cc(OC)c3ccccc3n2)cc1,9.3%,21.5%,0.8,20µM*,3.7%
Nc1cccc(-c2nc3ccc(N)cc3s2)c1,-2.0%,/,0.9,14.1µM*,-2.0%
CCOC(=O)COc1c(OC)cc(Cl)cc1C1Nc2ccccc2C(=O)N1c1cccc(C)c1 (stereo not given),-5.6%,/,2.9,28.2µM*,-5.4%
Cc1cc(C)nc(SCc2ccc(C(=O)NNC(=O)Nc3cccc(Cl)c3)cc2)n1,-32.3%,-14.5%,6.1,35.5µM*,11.1%
Cc1ccc(NC(=O)CS(=O)CC(=O)NC(C)CCc2ccco2)cc1Cl (stereo not given),-0.5%,-17.3%,-0.1,28.2µM*,-2.7%
O=C1c2ccccc2NC(c2cccc(F)c2)N1Cc1ccccc1 (stereo not given),-6.0%,30.8%,1.3,3.8%,1.9%
CCN(CC)C(=O)c1cc(-c2ccccc2OC)on1,?,10.9%,5.2,25.1µM*,-2.1%
O=CN1CCN(C2CC(=O)N(c3ccc(Br)cc3)C2=O)CC1 (stereo not given),-3.1%,10.7%,5.0,35.5µM*,4.5%
c1ccc(Nc2ccc3c4c(cccc24)CC3)cc1,19.4%,?,?,11.2µM*,-3.4%
CN(Cc1ccccc1)C(=O)CCSc1nc(-c2ccc3c(c2)OCO3)cc(C(F)(F)F)n1,-11.4%,0.5%,6.3,17.8µM*,-6.2%
Cc1[nH]c(=O)c(C#N)c2c1CCCC2,6.5%,-9.3%,-3.4,28.2µM*,4.1%
COC(=O)[C@H](Cc1ccccc1)NC(=O)O[C@@H]1C(=O)c2ccc(OC)cc2O[C@H]1c1ccc2c(c1)OCO2,/,-8.5%,-4.2,/,/
CCOC(=O)N1CCN(C(=O)c2cc(-c3ccncc3)nc3ccccc23)CC1,-3.9%,/,/,-8.7%,/
Cc1ccc(C)c(S(=O)(=O)Nc2ccccc2C(=O)Nc2cc(C)on2)c1,1.2%,-6.0%,-0.8,15.8µM*,9.2%
O=C(OCc1ccccc1)C1=NNC2C(=O)N(c3ccccc3)C(=O)C12 (stereo not given),-4.5%,-10.8%,7.7,22.4µM*,-1.7%
CCOC(=O)C(=CNc1nc(-c2ccccc2)c(C(=O)Nc2ccc(-c3ccccc3)cc2)s1)C(=O)OCC,1.1%,/,/,12.6µM*,13.0%
Cc1nc2nc(-c3ccc(Cl)cc3)cn2nc1C,?,/,-2.3,?,-1.7%
SMILES,p53 reactivation,Menin-MLL TR inh,Menin-MLL FL inh,ClpP mod,CXXC DNA block
COC(=O)CSc1ncc2c(n1)-c1ccccc1N(Cc1ccccc1C)S2(=O)=O,/,/,/,-21.3%,/
Cc1ccsc1C1NC(=O)c2c(sc3c2CCN(C)C3)N1 (stereo not given),?,-20.0%,?,3.8%,33.6%
CCOC(=O)C(=Cc1ccc(Br)cc1)C(=O)OCC,-16.5%,28.2µM*,3.9,/,-6.7%
CCCOc1ccc(-c2nc(OCC)c3ccccc3n2)cc1,9.7%,8.5%,-0.2,31.6µM*,0.5%
N#Cc1cc(-c2ccccc2)c[nH]c1=O,-0.1%,2.5%,-1.3,7.94µM*,2.0%
CCn1nnc(NC(=O)c2ccc(-c3ccc(Cl)cc3)o2)n1,10.8%,36.7%,0.4,11.2µM*,8.4%
CC(C)C[C@@H](NC(=O)[C@H](Cc1ccccc1)NC(=O)c1cnccn1)B(O)O,/,8.1%,-2.6,/,-14.9%
COC(=O)c1coc(-c2ccc(C)cc2)c1C(=O)OC,?,-6.4%,3.4,-12.4%,2.3%
CCc1nc(N2CCN(C(=O)c3ccccc3)CC2)c(C#N)c2c1COC(C)(C)C2,-4.2%,?,1.9,25.1µM*,-2.0%
CCOC(=O)N1CCN(C(=S)NC(=O)c2cccc(OC)c2)CC1,2.2%,/,/,-23.9%,/
Clc1cccc[n+]1CCCCCC[n+]1ccccc1Cl,/,/,/,-3.3%,/
Cc1ccc(NC(=O)CSc2nc(=O)n(CCCN3CCOCC3)c3c2CCCC3)cc1F,-3.7%,/,/,31.6µM*,/
CCCCS(=O)(=O)CC(O)CSc1nc(-c2ccc(C)cc2)cc(-c2ccccc2)c1C#N (stereo not given),/,/,/,3.55µM*,/
COCCCn1c(CCC(=O)O)ccc1-c1cccs1,-0.4%,-1.2%,-1.9,?,13.4%
COc1ccc(S(=O)(=O)Nc2ccccc2C(=O)Nc2nc(-c3ccc(F)cc3)cs2)cc1OC,7.3%,?,-0.2,15.8µM*,-8.1%
CCCCN(CC)CCCNC(=O)C1CCN(c2nc3ccc(CC)cc3s2)CC1,/,/,/,-4.7%,/
COc1ccc(/C=C2/C(=O)ON=C2C)cc1Br,-6.0%,-2.1%,0.4,0.3%,-2.4%
O=C(c1cccc(S(=O)(=O)N2CCc3ccccc3C2)c1)N1CCN(c2ccc(O)cc2)CC1,-16.8%,9.3%,2.2,31.6µM*,2.2%
O=C(NNC(=O)[C@@H]1CCCC[C@@H]1C(=O)O)Nc1ccccc1,9.3%,3.6%,1.4,1.3%,11.2%
Cc1cc(NCCC(C)C)n2nc(C)c(-c3ccccc3)c2n1,15.7%,3.5%,6.0,28.2µM*,-1.8%
COc1ccc(-c2oc3ncn4nc(COc5ccccc5)nc4c3c2-c2ccc(OC)cc2)cc1,-2.3%,17.1%,0.5,-43.7%,32.1%
CC(NC(=O)OCc1ccccc1)C(=O)Oc1cc2oc(=O)cc(-c3ccccc3)c2cc1Cl (stereo not given),-18.1%,7.8%,6.1,25.1µM*,3.9%
CC1(C)CC(=O)c2cc(-c3nc(-c4ccc(Cl)cc4)cs3)c(=O)n(-c3ccc(F)cc3)c2C1,/,/,/,39.8µM*,/
CC(=O)Nc1cc(O)c2nonc2c1O,/,/,/,-8.6%,/
O=C(CN1CCN(Cc2ccc(F)cc2)CC1)NCCc1ccccc1,/,-2.1%,-0.3,-0.4%,-2.8%

# Assay outcomes as filed in PubChem.
